Sampled rows, rich in hits. Any-hit rate of the full collection: about 2.6%.
GLP1R ag = GLP-1 receptor (human) agonism. P43220. HEK293 GLP-1R CRE-luciferase, luminescence, 4-6 h; cells express a hypersensitive GLP-1R form. Potency, µM (highest dose often 45.6 µM), usual class: activators. 0.007% of 380,000 active. AID 624172
Target sequence (P43220 whole entry, looked up): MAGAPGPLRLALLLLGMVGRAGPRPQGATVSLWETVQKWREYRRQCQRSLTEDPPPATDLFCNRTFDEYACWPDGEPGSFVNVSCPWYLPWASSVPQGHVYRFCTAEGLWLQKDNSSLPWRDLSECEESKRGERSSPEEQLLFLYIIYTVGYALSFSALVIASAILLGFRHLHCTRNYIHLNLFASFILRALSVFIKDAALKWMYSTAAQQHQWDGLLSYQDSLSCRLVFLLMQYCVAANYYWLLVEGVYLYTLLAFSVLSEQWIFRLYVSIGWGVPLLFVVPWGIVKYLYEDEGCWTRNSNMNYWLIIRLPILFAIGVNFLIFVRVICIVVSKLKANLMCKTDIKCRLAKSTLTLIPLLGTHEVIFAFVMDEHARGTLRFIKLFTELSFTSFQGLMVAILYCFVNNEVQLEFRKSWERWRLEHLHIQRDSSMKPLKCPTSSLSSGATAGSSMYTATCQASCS
GLP1R inv ag = GLP-1 receptor (human) inverse agonism. P43220. HEK293 GLP-1R CRE-luciferase, luminescence, 24 h; GLP-1R form is constitutively active. Potency, µM (top dose mostly 38.3 µM), actives largely listed as inhibitors. 1.6% of 410,000 active; also: nearly all actives have a fitted effect of over 55% in size
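Assay principle: reduced luminescence from a cAMP-responsive reporter in HEK293 cells co-expressing a constitutively active GLP-1R. Conditions: 24 hr compound incubation, 37 deg C, 5% CO2.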
BRCA1 expr up = increases BRCA1 expression; MCF7-BRCA1-FFLuc reporter, luminescence, 48 h; response scale: scaled: vehicle 0%, 10 µM genistein 100%; Potency, µM (series often up to 46.1 µM), actives largely listed as activators; 1.1% of 380,000 active; also: nearly all actives have a fitted effect of over 80% in size
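MCF7-BRCA1-FFLuc cells, 2000/well in phenol-red-free MEM, attached 2 h then treated 48 h at 37 C. Luciferase luminescence read 15 min after reagent; normalized to genistein maximum activation (10microM) and DMSO, concentration-response fitted.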
HEK293 tox = cytotoxicity in counter-screen for GLP-1R inverse agonists; AID 624418; Potency, µM (doses to about 38.3 µM), hits mostly inhibitors; 0.13% of 410,000 active; HEK293 cAMP-luciferase reporter cells, luminescence, 24 h;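 also: loss of luciferase light is scored as toxicity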
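Here, cytotoxicity is scored as loss of luminescence. The MLSMR collection was tested on cells seeded in medium containing 10% Nu serum, with a 24 hr compound exposure preceded by 12 hours of culture.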
Numbers stand for hits; . = inactive; ? = inconclusive; / = no result shown. Calls follow the shape of the dose curve; as a rule, active = well fitted curve in the direction sought with a large enough effect; inconclusive = small, poorly fitted or top-dose-only effect, or another doubt; inactive = no such curve, though single readings can be large; an effect the other way counts as inactive or inconclusive.

SMILES	GLP1R ag	GLP1R inv ag	BRCA1 expr up	HEK293 tox
Cc1[nH]c2ccccc2c1/C=N/NC(=S)NC(C)C	.	?	.	?
CCc1ccc(NC(=O)CCCN2C(=O)C3CC=CCC3C2=O)cc1 (centres undefined)	.	?	7.9µM	.
COc1cc([N+](=O)[O-])ccc1NC(=O)NCC1CCN(Cc2ccc(Cl)cc2)CC1	.	10µM	.	?
Cc1cccc(C)c1NC(=O)C(C)c1ccc(-c2ccccc2)c(F)c1 (centres undefined)	.	10µM	.	.
O=C(N/N=C/c1ccccc1F)c1cccc2ccccc12	.	.	.	.
COc1ccc2oc(C(=O)OCC(=O)N(Cc3ccccc3)C(C)C)c(C)c2c1	.	11µM	.	.
COc1cc(NC(=O)c2c(OC)cccc2OC)ccc1NC(=O)c1cc2ccccc2o1	.	.	11µM	.
Cc1cc(C)nc(S/C=C/C(=O)c2ccccc2F)n1	.	?	.	3.5µM
CC1CCc2nc(NC(=O)Cc3cccs3)sc2C1 (centres undefined)	.	?	5.62µM	.
Cc1ccc(NC(=O)c2ccccc2)cc1	.	.	3.5µM	.
Cc1ccc(CN2CCN(CCCn3cnc4c(OCc5ccccc5)ncnc43)CC2)cc1	.	8.91µM	.	.
COc1ccc(-c2[nH]c(-c3ccc(C)cc3)nc2SCC(=O)NC2CCCC2)cc1	.	10µM	.	?
Cc1sc(NC(=O)CSC2=NCCS2)nc1-c1ccccc1	.	.	.	.
CCN(CC)C(=O)c1sc(NC(=O)c2ccc3c(c2)OCO3)c(C(N)=O)c1C	.	.	11µM	.
Cc1ccc(C(=O)c2cn[nH]c2-c2ccccc2O)cc1	.	.	.	.
O=C(NC1CC2CCCC(C1)N2C(=O)Nc1ccc(Cl)c(C(F)(F)F)c1)C1CC1 (centres undefined)	.	10µM	.	.
Cc1cccc(C)c1OCc1nc2ccccc2[nH]1	.	?	.	.
O=C(OCc1ccccc1)N(CCCCN(CCCNCc1ccccc1)C(=O)OCc1ccccc1)CCCNCc1ccccc1	.	2.8µM	.	?
CCN(CCNCC(O)COCc1ccc(Cl)cc1)c1cccc(C)c1 (centres undefined)	.	10µM	.	?
COc1ccc(-c2noc(-c3cccnc3)n2)cc1OC	?	.	7.9µM	.
O=C(CCn1c(=O)c2sccc2n(Cc2cccc(F)c2)c1=O)NCc1ccc2c(c1)OCO2	/	.	/	.
CC(=O)Oc1ccc(/C=C2/CCc3ccccc3C2=O)cc1	.	?	12.6µM	.
CCc1nc2c(OCCn3cccc3)cccn2c1N(C)C(=O)C1CC1	.	.	.	.
C[C@@H]1CN([C@@H](C)CO)C(=O)Cc2cc(NC(=O)Nc3ccc(C(F)(F)F)cc3)ccc2O[C@@H]1CN(C)S(=O)(=O)c1ccc(Cl)cc1	.	5.62µM	.	?
O=C(CN1c2ccccc2Sc2ccccc21)N/N=C/c1ccc([N+](=O)[O-])cc1	.	12.6µM	.	.
SMILES	GLP1R ag	GLP1R inv ag	BRCA1 expr up	HEK293 tox
COC(=O)c1ccccc1NC(=O)N1c2ccccc2Sc2ccccc21	.	10µM	.	.
Cc1cccc(NS(=O)(=O)c2ccc(C(=O)N3CCCCCC3)cc2)c1C	.	?	.	.
CCOC(=O)c1c(C)n(-c2ccccc2)c2ccc(OC(=O)c3ccccc3Cl)cc12	/	.	/	.
COCc1nc(-c2ccc(-c3ccc(OC)cc3)nc2OC)no1	.	.	.	.
NC(=S)n1[nH]c(-c2ccc([N+](=O)[O-])cc2)c(N=Nc2ccc(Cl)cc2)c1=O	.	10µM	.	?
O=C(Nc1ccc(-c2ccccc2)cc1)c1ccccc1	.	?	.	.
CCOCCc1nnc(NC(=O)C(=O)c2cc(C)n(-c3ccc(C)c(C)c3)c2C)s1	/	.	/	.
COc1ccc(/C=C/C(=O)OCC(=O)N2CCCCCC2)c(OC)c1	.	.	.	.
COc1ccc(-c2c3c(=O)n(C)c(=O)n(C)c3c3c(-c4ccc(C)cc4)nc4ccccc4n23)cc1	/	.	/	.
O=[N+]([O-])c1ccc(-c2nc(-c3ccncc3)no2)cc1	.	.	2.5µM	.
